Experimental data: the supplement of paper PMC10849652
The full data set covers some 8,800 targets. This sample favours those with a hit. About 0.5% of all pairs of compound and target were hits.

Tests used:
Experiment in all cases: log2 fold change, soluble protein after heating vs DMSO (PISA); higher = thermal stabilisation; K562 lysate, 10 uM; active = over 0.2 and 3.5 SD of the protein, either way, in both replicates (recomputed)
[1] = compound: C1=CC=C(C=C1)[C@H](COC2=CC3=C(C=C2)NC(=O)N3)NC(=O)C4=CC=CN(C4=O)CC5=CC(=C(C=C5)F)F
Method in brief: (§1)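 Log-two fold change in thermal stability relative to solvent controls is reported from duplicates. For each sample, crude K562 extract from dounce-homogenised pellets in PBS pH 7.4 with 1 mM MgCl2, at 1 mg/mL protein, was treated with 10 μM compound for 30 min. Aliquots heated for 3 min across 48°C-58°C were pooled, brought to 0.5% NP-40 at 4°C and cleared at 21,000xg for 90 min. The supernatant was quantified by TMTpro 16plex LC-MS/MS with channel sums equalised.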

[2] = compound: CC1=C(SC2=C1C(=N[C@H](C3=NN=C(N32)C)CC(=O)N)C4=CC=C(C=C4)Cl)C
Method in brief: as §1

[3] = compound: CC1=C2C(=CC=C1)N=C(N(C2=O)C3=CC=CC=C3C)CN4C=NC5=C(N=CN=C54)N
Method in brief: as §1

[4] = compound: Cc1sc2c(c1C)C(c1ccc(Cl)cc1)=N[C@@H](CC(=O)OC(C)(C)C)c1nnc(C)n1-2
Method in brief: as §1

[5] = compound: c1ccc([C@@H]2C[C@H]2NC2CCNCC2)cc1
Method in brief: as §1

Measured: log2 fold change

CAPNS1 (UniProt U3KPR7)
inactive: [1] 0.019 | [2] 0.122

CD63 (UniProt P08962)
inactive: [1] 0.006 | [2] 0.001 | [3] -0.008 | [4] -0.13 | [5] -0.242

CCAR2 (UniProt Q8N163)
inactive: [1] 0.001 | [2] 0.005 | [3] -0.007 | [4] 0.003 | [5] 0.004

CCNB1 (UniProt P14635)
inactive: [1] -0.019 | [2] 0.063 | [3] 0.038 | [4] -0.032 | [5] 0.036

BRAT1 (UniProt Q6PJG6)
UniProt Q6PJG6, sequence (Q6PJG6 whole entry, looked up): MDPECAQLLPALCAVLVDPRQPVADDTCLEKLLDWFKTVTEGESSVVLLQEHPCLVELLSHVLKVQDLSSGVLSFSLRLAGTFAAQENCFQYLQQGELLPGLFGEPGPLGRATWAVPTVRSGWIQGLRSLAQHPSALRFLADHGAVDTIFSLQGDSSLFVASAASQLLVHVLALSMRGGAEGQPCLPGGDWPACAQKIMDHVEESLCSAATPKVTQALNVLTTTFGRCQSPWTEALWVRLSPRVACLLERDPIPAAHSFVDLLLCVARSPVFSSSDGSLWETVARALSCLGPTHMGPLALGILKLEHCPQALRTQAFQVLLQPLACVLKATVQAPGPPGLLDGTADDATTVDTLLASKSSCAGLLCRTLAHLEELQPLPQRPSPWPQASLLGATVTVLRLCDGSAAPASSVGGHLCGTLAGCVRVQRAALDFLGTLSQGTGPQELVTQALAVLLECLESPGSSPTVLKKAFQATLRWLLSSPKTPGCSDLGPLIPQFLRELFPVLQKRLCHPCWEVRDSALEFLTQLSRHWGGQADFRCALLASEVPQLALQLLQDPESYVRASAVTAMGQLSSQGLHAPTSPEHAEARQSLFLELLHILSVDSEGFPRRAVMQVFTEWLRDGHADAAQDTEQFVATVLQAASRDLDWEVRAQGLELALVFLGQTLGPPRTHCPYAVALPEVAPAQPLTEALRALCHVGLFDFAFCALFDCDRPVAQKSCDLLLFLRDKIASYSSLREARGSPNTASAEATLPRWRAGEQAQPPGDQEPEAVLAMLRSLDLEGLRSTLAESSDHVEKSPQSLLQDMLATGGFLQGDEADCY
inactive: [1] -0.043 | [2] -0.005 | [3] 0.027 | [4] 0.005 | [5] 0.003

CCP110 (UniProt O43303)
inactive: [1] -0.026 | [2] 0.093 | [3] 0.104 | [4] -0.143

CCDC130 (UniProt P13994)
inactive: [1] 0.01 | [2] 0.038

CARS isoform 3 (UniProt P49589)
inactive: [1] -0.026 | [2] 0.014 | [3] 0.007 | [4] 0.035 | [5] 0.03

ATXN2 (UniProt Q99700)
inactive: [1] 0.013 | [2] 0.016 | [3] 0.075 | [4] -0.02 | [5] -0.021

C12orf45 (UniProt Q8N5I9)
inactive: [1] 0.074 | [2] 0 | [3] -0.007 | [4] -0.008 | [5] -0.122

CDC7 (UniProt O00311)
inactive: [1] -0.063 | [2] 0.084 | [3] 0.019 | [4] 0.003 | [5] 0.008

BOLA2 (UniProt Q9H3K6)
UniProt Q9H3K6, sequence (Q9H3K6 whole entry, looked up): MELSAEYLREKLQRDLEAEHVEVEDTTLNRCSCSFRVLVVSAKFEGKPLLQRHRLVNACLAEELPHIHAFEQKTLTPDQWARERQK
inactive: [1] -0.052 | [2] 0.01 | [3] -0.019 | [4] 0.034 | [5] 0.078

BRAF (UniProt P15056)
inactive: [1] -0.024 | [2] -0.051 | [3] 0.012 | [4] -0.017 | [5] -0.06

C18orf32 (UniProt Q8TCD1)
inactive: [1] 0.039 | [2] 0.004 | [3] -0.245 | [4] -0.028 | [5] 0.076

C16orf70 (UniProt Q9BSU1)
inactive: [1] -0.007 | [2] -0.073 | [3] -0.071 | [4] 0.033

CASC4 (UniProt Q6P4E1)
inactive: [1] -0.008 | [2] 0.027 | [3] 0.039 | [4] -0.015 | [5] -0.055

CENPQ (UniProt Q7L2Z9)
UniProt Q7L2Z9, sequence (Q7L2Z9 whole entry, looked up): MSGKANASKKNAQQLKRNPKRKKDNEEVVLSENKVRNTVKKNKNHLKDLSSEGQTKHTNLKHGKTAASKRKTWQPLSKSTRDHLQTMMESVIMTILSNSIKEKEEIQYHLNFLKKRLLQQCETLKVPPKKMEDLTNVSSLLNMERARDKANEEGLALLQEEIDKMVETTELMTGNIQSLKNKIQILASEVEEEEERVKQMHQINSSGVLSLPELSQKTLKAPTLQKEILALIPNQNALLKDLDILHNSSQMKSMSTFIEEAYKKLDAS
inactive: [1] -0.02 | [2] -0.02 | [3] 0.038 | [4] 0.021 | [5] -0.013

CARD9 (UniProt Q9H257)
UniProt Q9H257, sequence (Q9H257 whole entry, looked up): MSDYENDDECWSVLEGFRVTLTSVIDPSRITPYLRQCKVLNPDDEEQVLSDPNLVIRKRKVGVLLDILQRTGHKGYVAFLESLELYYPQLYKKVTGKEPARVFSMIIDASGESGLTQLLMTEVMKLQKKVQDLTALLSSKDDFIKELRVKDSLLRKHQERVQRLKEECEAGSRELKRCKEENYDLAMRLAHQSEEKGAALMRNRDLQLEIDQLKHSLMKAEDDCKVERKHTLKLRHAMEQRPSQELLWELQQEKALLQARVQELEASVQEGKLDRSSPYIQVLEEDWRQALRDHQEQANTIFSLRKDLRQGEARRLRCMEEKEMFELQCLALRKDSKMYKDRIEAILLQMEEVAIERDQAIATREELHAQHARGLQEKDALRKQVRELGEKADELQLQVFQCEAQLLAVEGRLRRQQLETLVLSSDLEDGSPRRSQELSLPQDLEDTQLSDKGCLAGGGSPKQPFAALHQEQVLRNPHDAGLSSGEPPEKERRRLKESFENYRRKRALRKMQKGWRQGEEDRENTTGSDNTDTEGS
inactive: [1] -0.039 | [2] 0.065 | [3] 0.023 | [4] -0.009 | [5] 0.035

CCPG1 isoform 5 (UniProt Q9ULG6)
inactive: [1] -0.069 | [2] -0.118 | [3] 0.046 | [4] -0.082 | [5] -0.026

BMS1 (UniProt Q14692)
UniProt Q14692, sequence (Q14692 whole entry, looked up): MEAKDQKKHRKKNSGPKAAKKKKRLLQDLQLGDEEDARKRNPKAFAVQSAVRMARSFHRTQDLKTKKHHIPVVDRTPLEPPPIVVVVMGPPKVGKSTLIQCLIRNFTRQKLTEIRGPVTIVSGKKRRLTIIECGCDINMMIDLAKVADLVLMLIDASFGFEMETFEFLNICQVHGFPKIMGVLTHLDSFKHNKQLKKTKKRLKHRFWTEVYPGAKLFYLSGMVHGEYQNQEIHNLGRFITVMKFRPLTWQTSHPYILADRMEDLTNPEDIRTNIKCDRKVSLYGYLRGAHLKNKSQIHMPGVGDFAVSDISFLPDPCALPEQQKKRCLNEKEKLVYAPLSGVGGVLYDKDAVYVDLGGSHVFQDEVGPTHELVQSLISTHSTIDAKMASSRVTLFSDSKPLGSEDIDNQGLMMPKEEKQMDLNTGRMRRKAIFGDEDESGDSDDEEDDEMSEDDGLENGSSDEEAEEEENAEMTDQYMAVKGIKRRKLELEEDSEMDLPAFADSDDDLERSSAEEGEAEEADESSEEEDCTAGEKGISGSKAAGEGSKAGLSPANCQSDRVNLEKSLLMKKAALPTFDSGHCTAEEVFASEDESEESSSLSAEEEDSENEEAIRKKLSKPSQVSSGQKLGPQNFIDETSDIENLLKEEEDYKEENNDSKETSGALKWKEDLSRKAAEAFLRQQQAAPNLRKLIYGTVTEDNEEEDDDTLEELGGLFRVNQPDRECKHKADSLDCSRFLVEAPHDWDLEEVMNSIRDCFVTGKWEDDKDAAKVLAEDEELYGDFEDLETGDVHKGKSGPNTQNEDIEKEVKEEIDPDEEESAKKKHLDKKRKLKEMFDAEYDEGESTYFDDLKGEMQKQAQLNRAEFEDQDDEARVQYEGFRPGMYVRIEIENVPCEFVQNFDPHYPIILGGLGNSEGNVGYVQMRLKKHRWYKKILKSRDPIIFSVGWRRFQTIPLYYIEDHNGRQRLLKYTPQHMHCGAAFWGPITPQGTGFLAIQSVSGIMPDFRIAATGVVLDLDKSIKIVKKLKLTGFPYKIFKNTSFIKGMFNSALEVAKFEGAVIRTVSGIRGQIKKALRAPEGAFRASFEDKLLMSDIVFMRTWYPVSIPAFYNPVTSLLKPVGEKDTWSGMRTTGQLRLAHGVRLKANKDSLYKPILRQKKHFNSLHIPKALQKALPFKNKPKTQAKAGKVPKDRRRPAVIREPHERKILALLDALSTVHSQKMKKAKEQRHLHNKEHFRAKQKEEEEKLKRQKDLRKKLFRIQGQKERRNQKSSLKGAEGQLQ
inactive: [1] 0.047 | [2] -0.036 | [3] 0.027 | [4] 0.013 | [5] -0.029

BNIP1 (UniProt Q12981)
UniProt Q12981, sequence (Q12981 whole entry, looked up): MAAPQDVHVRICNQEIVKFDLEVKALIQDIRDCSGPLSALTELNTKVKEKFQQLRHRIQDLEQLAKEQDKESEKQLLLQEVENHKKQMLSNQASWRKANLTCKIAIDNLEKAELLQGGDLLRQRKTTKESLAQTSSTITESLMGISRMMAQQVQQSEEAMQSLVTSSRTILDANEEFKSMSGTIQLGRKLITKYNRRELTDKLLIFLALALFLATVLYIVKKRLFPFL
inactive: [1] 0.021 | [2] -0.051 | [3] 0.001 | [4] 0.018 | [5] 0.149

CCDC32 isoform 2 (UniProt Q9BV29)
UniProt Q9BV29, sequence (Q9BV29 whole entry, looked up): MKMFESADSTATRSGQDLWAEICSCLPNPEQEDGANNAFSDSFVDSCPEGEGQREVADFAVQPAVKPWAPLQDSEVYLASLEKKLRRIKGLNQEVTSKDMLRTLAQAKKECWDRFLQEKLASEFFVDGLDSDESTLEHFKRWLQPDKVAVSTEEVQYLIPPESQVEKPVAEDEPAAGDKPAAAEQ
inactive: [1] -0.132 | [2] -0.103 | [3] -0.058 | [4] 0.015 | [5] -0.109

ATP6V0A2 (UniProt Q9Y487)
UniProt Q9Y487, sequence (Q9Y487 whole entry, looked up): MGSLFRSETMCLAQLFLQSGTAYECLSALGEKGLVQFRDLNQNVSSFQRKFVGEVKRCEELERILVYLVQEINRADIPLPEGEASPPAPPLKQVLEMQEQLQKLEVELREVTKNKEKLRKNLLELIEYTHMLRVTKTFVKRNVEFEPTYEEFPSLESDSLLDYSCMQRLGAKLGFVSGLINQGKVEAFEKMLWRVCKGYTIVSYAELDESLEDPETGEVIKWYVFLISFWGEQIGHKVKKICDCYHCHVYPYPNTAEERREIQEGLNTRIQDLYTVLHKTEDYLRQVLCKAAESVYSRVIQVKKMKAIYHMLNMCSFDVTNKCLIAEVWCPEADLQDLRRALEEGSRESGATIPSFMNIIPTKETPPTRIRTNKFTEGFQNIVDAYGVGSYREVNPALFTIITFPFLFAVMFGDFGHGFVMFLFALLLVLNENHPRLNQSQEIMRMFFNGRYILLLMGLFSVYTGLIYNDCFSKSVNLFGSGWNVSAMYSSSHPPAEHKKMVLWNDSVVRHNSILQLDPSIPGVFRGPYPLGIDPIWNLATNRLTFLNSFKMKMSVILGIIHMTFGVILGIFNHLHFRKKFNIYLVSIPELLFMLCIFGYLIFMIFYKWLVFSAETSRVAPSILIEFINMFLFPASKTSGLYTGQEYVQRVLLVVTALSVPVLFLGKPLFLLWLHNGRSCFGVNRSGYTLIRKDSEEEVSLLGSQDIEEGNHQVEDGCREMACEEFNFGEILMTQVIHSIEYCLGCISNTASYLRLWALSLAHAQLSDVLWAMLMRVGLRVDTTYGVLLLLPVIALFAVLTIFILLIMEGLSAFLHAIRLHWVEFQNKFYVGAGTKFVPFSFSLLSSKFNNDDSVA
inactive: [1] -0.011 | [2] -0.017 | [3] 0.026 | [4] -0.015 | [5] -0.114

CDC42BPA isoform 6 (UniProt Q5VT25)
inactive: [1] 0.008 | [2] -0.003 | [3] -0.008 | [4] 0.026 | [5] 0.052

CAMK2B (UniProt Q13554)
UniProt Q13554, sequence (Q13554 whole entry, looked up): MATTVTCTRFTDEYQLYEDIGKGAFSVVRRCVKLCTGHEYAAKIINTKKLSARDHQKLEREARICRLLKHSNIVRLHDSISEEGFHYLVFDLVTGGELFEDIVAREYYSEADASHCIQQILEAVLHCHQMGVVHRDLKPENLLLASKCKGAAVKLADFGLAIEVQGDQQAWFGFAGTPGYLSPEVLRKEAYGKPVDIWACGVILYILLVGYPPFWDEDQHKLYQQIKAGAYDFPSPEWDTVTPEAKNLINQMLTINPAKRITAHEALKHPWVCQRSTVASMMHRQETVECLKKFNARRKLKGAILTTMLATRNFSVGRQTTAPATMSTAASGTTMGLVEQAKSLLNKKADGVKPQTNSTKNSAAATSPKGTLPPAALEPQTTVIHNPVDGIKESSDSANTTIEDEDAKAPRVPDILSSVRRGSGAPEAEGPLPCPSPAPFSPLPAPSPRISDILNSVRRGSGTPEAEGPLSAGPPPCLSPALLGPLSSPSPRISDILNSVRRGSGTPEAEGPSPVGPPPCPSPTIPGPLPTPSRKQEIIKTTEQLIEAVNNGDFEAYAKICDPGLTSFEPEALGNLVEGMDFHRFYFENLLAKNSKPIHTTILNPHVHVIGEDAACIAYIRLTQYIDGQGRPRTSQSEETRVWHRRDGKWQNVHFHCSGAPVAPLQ
inactive: [1] 0.036 | [2] -0.052 | [3] -0.032 | [4] -0.056 | [5] -0.091
